According to the supplement of paper PMC6555819:

Each sequence was assayed on VDR:RXRa (NR concentration 270 nM, RXRa partner concentration 90 nM) (assay: PBM binding z-score (relative to random genomic background probes); higher = stronger binding; sequences stand for … in GC…GCGATTGACAGCGTAGAATGAAGG).
Protocol: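 Protein-binding microarray (Agilent 4x180K custom design, double-stranded 60-nt probes: 5' GC cap, 34-nt variable region, 24-nt constant primer region; full probe sequence given). Purified or IVT nuclear receptor:RXRα heterodimers (3:1 NR:RXRα, mostly 270:90 nM) or homodimers were incubated for 1 h in PBS with 2% milk and no ligand, then detected with Alexa488 antibodies. Fluorescence from o1-orientation probes (~5 replicates averaged) was converted to z-scores against 500 random hg19 background probes. Variable regions are seed direct-repeat (DR0–DR5) sites, all their single-nucleotide variants and half-site ablations.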

Row | Sequence | PBM binding z-score
1 | TCATATAGGTAAATGCTATGTGAAAGTCCGATCT | 0.852
2 | TCTAGCAGGCCAGGGGGTCACTCAAGAGGTACGG | 4.25
3 | CCTACTGGGCCAAGGTCGTTGATCAGTCAAAGCA | 0.505
4 | AGTCAAAGTTCAATAGGTAACGTAAGATTCAGCT | 3.71
5 | TTACCTAGGTGAAAGGTCGTTGATGCACGCCTTG | 2.75
6 | TTACCAAGGTGATCTGAGGTCGTTGATCCAACTC | 4.13
7 | CCTGCTGGGTCAATGGTCAGCTAAAGCAGCTCGC | 0.85
8 | ATACCAAGGTGATTGTGAGGTCGTTGATACTAAC | 3.53
9 | AATACACGGTCACTAGGCCAGAGTAGGTACGAAT | 0.248
10 | TAGCCTAGGTCATTCGGGGGCCAGTATAGAAAGC | 3.99
11 | CCTACTGGGCCATCTGGTCATTGATATCAACGTT | -0.267
12 | CGAACTAGGTCAGAACAGGACAGTGAGGGATGAT | 0.739
13 | TTCCCAAGGTGAAAGGTCGTTGATGCACGCCTTG | 3.35
14 | CCTACTGGGACACGAAAGGTCATTGATTCAGTGA | 4.06
15 | CCTCGGAGGACAGAAGGTCAGAGCTGTCCGCTTT | 1.02
16 | GTACCAAAGTGAATAGGTCGTTGATGAGTAGGCG | 0.0078
17 | TCGTATAGGTAATACAGGTGAAAGTCGGCATCTA | 0.991
18 | CCGACTGGGGCATAAGGTTACCATTAGCCAGCCC | -0.0219
19 | ATCGAAAGGTCCTGAGGTGAGTATACAGAAAGGC | 0.189
20 | AGAACAAGGGCACGCTGAGTTGATAGCAGAGTAG | 1.36

Row | Sequence | PBM binding z-score
21 | CGAACTAGGTCAAGGACAGAGAATCTCCGCACGC | 1.02
22 | GCGACTGGGGCAAAGCAGGTTACCATGAGGTTGG | 0.114
23 | TCTAGTTTGTCACGGAGGTCACACACGACGGGTA | 4.63
24 | AAAATGAGGTTATACGTAGATCAGGGAAGAAAGT | 1.65
25 | CCGAGTTGGTTATGGGGCATTCAGGCAACGGTGA | 0.221
26 | CCAGAGAGGTGAGAAGGTAACTCAGCCTCGATTA | 0.23
27 | GGAACGAGGGCTAAGTTGATAGCATCTGTCGACG | -0.701
28 | AGCTCTAGGTAAGACTCAGTTCAGTGAAGAACGC | 0.321
29 | TATACAGGGTCAAAGGCAAGAGTACGAATGTCGA | 4.61
30 | TCTTGTAGATCAACAGGAGGTTAAGACAGATCGA | 0.563
31 | ACTAGTTAGTCAGCTGAGGTCACACACAATTCGG | 4.19
32 | TCTCGGAGGAGACGAAAGGTCAGAGCTCGACATC | 1.87
33 | TCTATTAGTTGATTAAGGCAACCGAAACAGCGGA | 0.578
34 | CCGACTGGGGCAGAAAGGTTACCATGCCATCCGG | 0.756
35 | ATACCAAGGTAATCGTGAGGTCGTTGATACTAAC | 3.1
36 | ACTAGCAGGCCAAGTATGGGTCACTCAAACAAAG | 0.573
37 | CCTACTGGGCCAAAGTTCATTGATTCCAATGCTC | 3.24
38 | CAATCTAGGTCAAGAGGTCAAAGTCCGCTTCCCG | 6.23
39 | TCGAGTAGGTTACCAATGGGGCGTTCAGCTTTCT | -0.111
40 | GCTAATTGGTCAGTAAAAGGTCACACACCGGTCG | 4.07
